Source: PubChem (several laboratories)
An excerpt weighted towards active compounds, which were near 1.9% of everything screened.
BaF3 tox: parental Ba/F3 cell viability inhibition, counter-screen for JAK2V617F inhibitor project, murine pro-B, CellTiter-Glo luminescence | CellTiter-Glo ATP luminescence | inhibition, % at 5.6 µM | 220,000 tested, 1.1% active | AID 1486, 2009;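 active = inhibition above a per-campaign cutoff, the mean inhibition of all tested compounds plus 3 SD, cut at about 27% in these data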;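 also: 0% = DMSO wells and 100% = JAK Inhibitor I control wells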
IEC-6 tox: cytotoxicity in IEC-6 intestinal epithelial cells, primary screen, cytotoxicity control for KLF5 inhibitor project, cell-based, luminescence | IEC-6 cytotoxicity, luminescence viability | inhibition, % at 5 µM | 290,000 tested, 0.78% active | AID 1825, 2009; in the data active = inhibition above about 22%;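 also: 0% = plate median of test compound wells and 100% = cytotoxic reference compound wells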
Ba/F3 V617F tox: reduced viability of JAK2V617F-dependent Ba/F3 cells, primary screen, JAK2V617F inhibitor project, cell-based, Ba/F3 EpoR-JAK2V617F, luminescence | ATP luminescence | inhibition, % at 5.6 µM | 220,000 tested, 1.1% active | AID 1446, 2008;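 active = inhibition above the campaign mean plus 3 SD over all tested compounds, cut at about 24% in these data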;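 also: cytokine-independent growth of Ba/F3 cells driven by EpoR plus mutant JAK2; 0% = DMSO-treated cells and 100% = JAK inhibitor I control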
KLF5 inh: KLF5 expression inhibitors, primary screen, DLD-1 cells, luminescence; 290,000 tested, 0.23% active; DLD-1 KLF5 promoter-luciferase reporter; inhibition, % at 5 µM;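 active = inhibition above a per-plate limit of that plate's mean compound inhibition plus 3 SD, cut at about 60% in these data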;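 also: 0% = DMSO wells and 100% = LY294002 at 200 µM; higher means less KLF5 promoter-driven luciferase light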
APP transl inh: inhibitors of APP translation via 5'UTR reporter, primary screen, APP 5'UTR luciferase, SH-SY5Y cells; inhibition, % at 2 µM; 190,000 tested, 0.82% active; SH-SY5Y APP 5'UTR-luciferase reporter, luminescence; AID 1285, 2008;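 active = inhibition above a set limit, derived from the sample mean plus 3 SD, cut at about 45% in these data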
An asterisk follows results filed as active.

How did CC1=CC(=C2C=CC(=O)C=C2)C=C(C)N1C do in these assays?
BaF3 tox: 60.2*; IEC-6 tox: -2.1; Ba/F3 V617F tox: 72.8*; KLF5 inh: -14.8

Results for CCN(C1CCCCC1)S(=O)(=O)c1ccc(S(=O)(=O)NCc2ccncc2)cc1 ?
BaF3 tox: 55.1*; IEC-6 tox: 18.2; Ba/F3 V617F tox: 44.6*; KLF5 inh: -6.0; APP transl inh: -18.6

How did CC(C)(C)C(=O)NC1(C(F)(F)F)NC(=O)N(c2ccc(F)cc2)C1=O (stereo not given) do in these assays?
BaF3 tox: 9.1; IEC-6 tox: 0.9; Ba/F3 V617F tox: 1.5; KLF5 inh: 1.1; APP transl inh: -10.2

What do the screens show for `COc1ccccc1NC(=O)/C(=C\c1cccnc1)NC(=O)c1ccc(C)cc1`?
IEC-6 tox: 4.3; KLF5 inh: -8.0

What do the screens show for `CC(=O)c1ccc(OCC(O)COc2ccc(C(C)=O)cc2)cc1`?
BaF3 tox: 95.6*; IEC-6 tox: 0.6; Ba/F3 V617F tox: 3.3; KLF5 inh: -14.2; APP transl inh: 11.0

What do the screens show for `Cc1ccc(S(=O)(=O)N2CCC(NC(=O)c3ccccc3)CC2)cc1`?
BaF3 tox: 90.0*; IEC-6 tox: 4.1; Ba/F3 V617F tox: -0.7; KLF5 inh: -17.6; APP transl inh: 7.5

How did CC#CCN(Cc1ccco1)C(=O)c1ccc(OC2CCN(Cc3ccccn3)CC2)cc1 do in these assays?
IEC-6 tox: 2.8; KLF5 inh: -24.9

Results for O=C(N/N=C/c1ccc(O)cc1O)/C(=C/c1ccccc1)CCO ?
BaF3 tox: 8.0; IEC-6 tox: -4.0; Ba/F3 V617F tox: 1.3; KLF5 inh: 22.7; APP transl inh: 23.6

Results for O=C(Oc1ccc(Br)cc1C(=S)N1CCCCC1)c1cc([N+](=O)[O-])cc([N+](=O)[O-])c1 ?
BaF3 tox: 1.0; IEC-6 tox: -0.4; Ba/F3 V617F tox: -2.6; KLF5 inh: -17.3; APP transl inh: 49.8*

How did CN(Cc1ccon1)C(=O)C1CCC(=O)N(Cc2ccc(Cl)cc2)C1 (stereo not given) do in these assays?
IEC-6 tox: -3.9; KLF5 inh: -38.1

Results for O=C1CCC(=O)N1c1ccc(-c2nc3ccccc3s2)cc1 ?
BaF3 tox: 88.6*; IEC-6 tox: -2.2; Ba/F3 V617F tox: 2.3; KLF5 inh: -83.0; APP transl inh: -106.7

How did COc1cccc(-c2nnc3n2N=C(c2cc(OC)ccc2OC)CS3)c1 do in these assays?
BaF3 tox: 0.1; IEC-6 tox: -3.9; Ba/F3 V617F tox: -1.1; KLF5 inh: -7.8; APP transl inh: -8.8

Results for COC(=O)c1ccccc1NC(=O)C1CC(=O)N(c2ccc(C)cc2)C1 (stereo not given) ?
BaF3 tox: 53.7*; IEC-6 tox: -5.4; Ba/F3 V617F tox: -1.5; KLF5 inh: -37.0; APP transl inh: 0.7

How did COc1ccc(/C=N/NC(=O)c2c(C)nc3ccc(Br)cn23)cc1OC do in these assays?
BaF3 tox: -0.7; IEC-6 tox: 3.9; Ba/F3 V617F tox: -2.4; KLF5 inh: 14.7

What do the screens show for `COC(=O)c1[nH]c2c(c1C)C(=O)CC(c1ccc(C)cc1)C2` (stereo not given)?
BaF3 tox: 4.4; IEC-6 tox: 4.9; Ba/F3 V617F tox: 1.0; KLF5 inh: -17.3; APP transl inh: 14.1

Results for OC1(c2ccccc2)CN(c2ccccc2)C2=[N+]1CCS2 (stereo not given) ?
BaF3 tox: 36.6*; IEC-6 tox: 4.8; Ba/F3 V617F tox: 34.8*; KLF5 inh: -34.5; APP transl inh: -16.1

Results for O=C(Nc1ccc(N2CCCC2)cc1)c1ccc(Cl)cc1Cl ?
IEC-6 tox: 0.5; KLF5 inh: -60.3

How did O=C(Cc1ccc(Cl)cc1)Nc1ccc(-c2cc3ccccc3oc2=O)c(Cl)c1 do in these assays?
BaF3 tox: 65.3*; IEC-6 tox: 47.6*; Ba/F3 V617F tox: 55.9*; KLF5 inh: 52.4; APP transl inh: 86.2*

Results for CCn1cc(C(=O)N[C@H](C(=O)NCCN2CCOCC2)C(C)C)c(=O)c2cc3c(cc21)OCO3 ?
IEC-6 tox: 3.2; KLF5 inh: -32.7

How did COc1ccc(COc2cc(-c3cccc(OC)c3)nc3ccc(NC(=O)c4ccc(C)cc4)cc23)cc1 do in these assays?
BaF3 tox: 11.0; IEC-6 tox: 7.7; Ba/F3 V617F tox: 4.8; KLF5 inh: 23.9; APP transl inh: 8.5

Results for COc1ccccc1NCc1nnc(-c2ccccc2)o1 ?
IEC-6 tox: -1.4; KLF5 inh: -58.8

What do the screens show for `COc1ccc(-c2nnc(NC(=O)c3ccc(S(=O)(=O)N4COCC4(C)C)cc3)o2)cc1`?
BaF3 tox: 46.1*; IEC-6 tox: 9.5; Ba/F3 V617F tox: 21.2; KLF5 inh: 25.7; APP transl inh: 33.1

Results for CCCC1=[N+](CC(=O)c2ccccc2)CCn2c(C)ccc21 ?
BaF3 tox: 26.7*; IEC-6 tox: 5.6; Ba/F3 V617F tox: 31.6*; KLF5 inh: -8.6; APP transl inh: -4.2

How did O=C(NCC1CCCC(CNC(=O)N2CCc3ccccc32)C1)N1CCc2ccccc21 (stereo not given) do in these assays?
BaF3 tox: 4.1; IEC-6 tox: 0.7; Ba/F3 V617F tox: -1.8; KLF5 inh: -45.7; APP transl inh: 3.6

Results for COc1cccc(OCCNC(=O)c2cccc(OC)c2)c1 ?
BaF3 tox: 0.6; IEC-6 tox: 7.8; Ba/F3 V617F tox: -5.6; KLF5 inh: -20.4; APP transl inh: 45.0*

How did CCCn1c(SCC(=O)NCc2ccc(Cl)cc2)n[nH]c1=O do in these assays?
BaF3 tox: -3.6; IEC-6 tox: -7.9; Ba/F3 V617F tox: 0.4; KLF5 inh: -7.8; APP transl inh: 7.4

Results for O=C(CCCN1C(=O)S/C(=C\c2ccccc2)C1=O)NNC(=O)c1ccccc1O ?
BaF3 tox: 4.0; IEC-6 tox: -0.4; Ba/F3 V617F tox: -3.7; KLF5 inh: 12.0; APP transl inh: 63.1*

How did O=C(C[n+]1cc(-c2ccc(Cl)cc2)n2c1CCCCC2)c1ccccc1 do in these assays?
BaF3 tox: 43.1*; IEC-6 tox: -6.2; Ba/F3 V617F tox: 27.8*; KLF5 inh: -21.7

How did CC1=C(C#N)C(c2ccccc2)C2=C(N1)c1ccccc1C2=O (stereo not given) do in these assays?
BaF3 tox: 3.0; IEC-6 tox: 5.9; Ba/F3 V617F tox: -2.8; KLF5 inh: 6.7; APP transl inh: 77.5*

What do the screens show for `CC(=O)N1CCc2[nH]c3ccccc3c2C1`?
BaF3 tox: 4.8; IEC-6 tox: 0.2; Ba/F3 V617F tox: -2.0; KLF5 inh: -39.6; APP transl inh: -6.8

How did CCc1c(C)nc2ncnn2c1NCCc1ccc(Cl)cc1 do in these assays?
BaF3 tox: 38.6*; IEC-6 tox: 6.9; Ba/F3 V617F tox: 18.1; KLF5 inh: -16.4; APP transl inh: 4.9

How did Cc1ccc(-n2c(=O)[nH]c3ncccc3c2=O)cc1 do in these assays?
BaF3 tox: 6.3; IEC-6 tox: 5.4; Ba/F3 V617F tox: 1.8; KLF5 inh: 0.2; APP transl inh: -8.3

What do the screens show for `Cc1ccc2nc(/C(C#N)=C\c3ccc(N4CCOCC4)o3)[nH]c2c1`?
BaF3 tox: 40.6*; IEC-6 tox: 0.5; Ba/F3 V617F tox: -3.0; KLF5 inh: 7.4; APP transl inh: -120.9

Results for CCCCCN(C(=O)NC(=O)NC(C)CC)S(C)(=O)=O (stereo not given) ?
BaF3 tox: 89.0*; IEC-6 tox: 0.0; Ba/F3 V617F tox: 4.0; KLF5 inh: 12.4; APP transl inh: 3.0
